42 molecules from PubChem BioAssay (NCATS) can be followed below.

Inconclusive results are not listed. Values without a mark were called inactive. Active and inactive are the calls of the source. Calls come from the whole dose curve; as a rule, active = well fitted curve in the direction sought with a large enough effect; inconclusive = small, poorly fitted or top-dose-only effect, or another doubt; inactive = no such curve, though single readings can be large; an effect the other way counts as inactive or inconclusive.

Test [1] addresses Aldehyde dehydrogenase, mitochondrial (Homo sapiens) (UniProt P05091). In words: qHTS for Inhibitors of the Aldehyde Dehydrogenase Family (ALDH2) Primary screen (AID 2061308).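 Note: plate controls were vehicle for no effect and reference inhibitor for full effect; nearly all actives have a fitted effect of over 55% in size.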
Test [2] addresses Retinaldehyde dehydrogenase 3 (Homo sapiens) (UniProt P47895). Nature of the test: qHTS for Inhibitors of the Aldehyde Dehydrogenase Family (ALDH1A3) Primary screen (AID 2061315).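 Note: plate controls were DMSO vehicle for no effect and reference inhibitor for full effect.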 On the technique in general: Quantitative high-throughput screening tests each substance at several concentrations.

Turning to `CCN(CC)CCCC(C)n1c(-c2ccccc2)nc2c(NC3CCCCC3)nc(C)nc21` (centres undefined), the Potency entry in test [1] and in test [2] was “inactive” throughout.

Regarding `CC(=O)Nc1sc2c(c1-c1ccc(Cl)cc1)CCNC2`, the Potency result in test [1] and in test [2] was “inactive” throughout.

Take `CN(Cc1ccccc1)C(=O)C1CCN(Cc2cccc3ccccc23)CC1`: the Potency result in test [1] and in test [2] was “inactive” in each case.

For the molecule `Cc1ccc(S(=O)(=O)Nc2cnccc2C(=O)Nc2nc(-c3cccc(F)c3)cs2)cc1`, the Potency entry in test [1] and in test [2] was “inactive” each time.

Regarding `Cc1cc(-c2cc(O)ccc2Cl)cc2nnc(Nc3ccc(OCCN4CCCC4)cc3)nc12`, the Potency entry in test [1] and in test [2] was “inactive” each time.

With `Cc1ccc(OCCn2c(CCNC(=O)c3ccc(Br)cc3)nc3ccccc32)cc1`, the Potency entry in test [1] and in test [2] was “inactive” in each case.

In the case of `Cn1nnnc1Sc1ncnc2n[nH]c(-c3cccc(S(C)(=O)=O)c3)c12`, the Potency result in test [1] and in test [2] was “inactive” in each case.

`C=CCOc1cc(Cl)ccc1C(=O)NCCN(CC)CC`: the Potency result in test [1] and in test [2] was “inactive” each time.

With `Fc1cc(Nc2nc(-c3ccncc3)nc3ccccc23)ccc1C(F)(F)F`, the Potency result in test [1] and in test [2] was “inactive” each time.

Consider `CC(=O)c1ccccc1-c1csc2ncnc(Sc3nnnn3C)c12`, for which the Potency entry in test [1] and in test [2] was “inactive” each time.

In the case of `COC(=O)c1cc2c(C(F)(F)F)cc(-c3ccccc3)cc2n1O`, the Potency entry in test [1] and in test [2] was “inactive” in each case.

Take `Cc1ccc(S(=O)(=O)Nc2cnccc2C(=O)Nc2nc(-c3ccc(-c4ccccc4)cc3)cs2)cc1`: the Potency entry in test [1] and in test [2] was “inactive” throughout.

On to `Cc1cc2c(s1)c1cnn(Cc3cccc(F)c3)c(=O)c1n2C`, for which the Potency result in test [1] and in test [2] was “inactive” throughout.

As to `O=C(OCC#CCSc1nnc(-c2cccc3ccccc23)o1)c1ccc(F)c(F)c1`, the Potency result in test [1] and in test [2] was “inactive” each time.

With `CCN1CCN(c2cccc(Nc3nn4c(=O)c5ccccc5nc4s3)c2)CC1`, the Potency result in test [1] and in test [2] was “inactive” in each case.

As to `Cn1nnnc1Sc1ncnc2scc(-c3ccc[nH]3)c12`, the Potency entry in test [1] and in test [2] was “inactive” each time.

For `CC(C)n1nc(Cc2cccc3ccccc23)c2c(N)ncnc21`, the Potency entry in test [1] and in test [2] was “inactive” in each case.

Take `Cc1ccc(NS(=O)(=O)c2ccc(F)cc2)cc1C`: the Potency result in test [1] and in test [2] was “inactive” throughout.

Take `N/C(=N\c1nnc(-c2ccncc2)s1)Nc1ccc(F)c(C(F)(F)F)c1`: the Potency entry in test [1] and in test [2] was “inactive” each time.

As for `c1ccc(-n2cc(-c3nnc4n3CCCCC4)c3ccccc32)cc1`, the Potency entry in test [1] and in test [2] was “inactive” throughout.

With `COc1ccc(C2Nc3ccccc3C(=O)N2Cc2ccc(C)o2)cc1COc1c(C)cccc1C` (centres undefined), the Potency entry in test [1] and in test [2] was “inactive” throughout.

With `COc1ccccc1-c1nnc2n1N=C(c1ccc(OC(F)F)c(OCC3CC3)c1)CS2`, the Potency result in test [1] and in test [2] was “inactive” in each case.

For `COc1ccc(C2=Nn3c(nnc3-c3ccccc3C(F)(F)F)SC2)cc1OC1CCOC1` (centres undefined), the Potency result in test [1] and in test [2] was “inactive” throughout.

Turning to `CC(C)=CCCC1(C)C2CCC1(C)C(O)C2` (centres undefined), the Potency entry in test [1] and in test [2] was “inactive” each time.

In the case of `COc1ccc(NC(=O)c2cnn3c(C)cc(C)nc23)cc1`, the Potency entry in test [1] and in test [2] was “inactive” throughout.

`CC(=O)N1CCCc2cc(S(=O)(=O)Nc3ccc(C)c(C)c3)ccc21`: the Potency result in test [1] and in test [2] was “inactive” throughout.

For the molecule `COCCNc1nc(C)nc2c1nc(-c1ccccc1)n2CCN(C)C`, the Potency entry in test [1] and in test [2] was “inactive” throughout.

For the molecule `Cc1cc(NS(=O)(=O)c2ccc(NC(=O)Cc3ccc(F)c(Cl)c3)cc2)no1`, the Potency entry in test [1] and in test [2] was “inactive” each time.

Regarding `Fc1cc(F)cc(Nc2nc(Cl)nc(NC3CCCC3)n2)c1`, the Potency entry in test [1] and in test [2] was “inactive” each time.

Consider `COC1CC(O[C@H]2CC[C@@]3(C)C(=CC[C@]4(O)C3[C@H](OC(C)=O)[C@@H](OC(=O)c3ccccc3)[C@]3(C)[C@@H](C(C)=O)CC[C@@]34O)C2)OC(C)C1OC1CC(OC)C(OC2CC(OC)C(OC3OC(C)C(OC4OC(CO)C(O)C(O)C4O)C(OC)C3O)C(C)O2)C(C)O1` (some centres undefined), for which the activity change, negative = inhibition is 8.46% [at 11.2 µM] in test [1] and 2.23% [at 11.2 µM] in test [2].

For the molecule `O=C(Nc1ncc(Cc2ccc(C(F)(F)F)cc2)s1)c1ccc(-c2cccnc2)o1`, the Potency result in test [1] and in test [2] was “inactive” in each case.

As for `Cn1c2cc(Br)sc2c2cnn(Cc3ccc(F)cc3F)c(=O)c21`, the Potency result in test [1] and in test [2] was “inactive” throughout.

As for `Cc1nc(N2CCOCC2)c2nc(-c3ccccc3)n(CC(C)(C)CN(C)C)c2n1`, the Potency entry in test [1] and in test [2] was “inactive” each time.

As to `Cc1ccccc1C(=O)n1ccc2cc(-c3nc(NC(=O)Cc4ccc5c(c4)OCO5)sc3C)ccc21`, the Potency entry in test [1] and in test [2] was “inactive” throughout.

With `C=C(C)C(=O)O[C@H]1CC2=CC(C/C(C)=C\[C@H]3OC(=O)C(=C)[C@H]13)OC2=O` (some centres undefined), the Potency result in test [1] and in test [2] was “inactive” throughout.

As to `O=C(Nc1ccc(Cl)c(Cl)c1)Nc1nnc(C2CCCCC2)s1`, the Potency entry in test [1] and in test [2] was “inactive” each time.

With `COc1ccc(-c2nc(Nc3ccc(F)c(F)c3)c3ccccc3n2)cc1`, the Potency result in test [1] and in test [2] was “inactive” throughout.

As for `Cc1ccnc(NC(=S)NC2CN(c3cccc(C(F)(F)F)c3)C2)c1`, the Potency result in test [1] and in test [2] was “inactive” throughout.

Regarding `Cc1nc(NC2CCCCC2)c2nc(-c3ccccc3)n(CC3CCN(C)CC3)c2n1`, the Potency result in test [1] and in test [2] was “inactive” each time.

On to `COc1cccc(C2c3c(ncn(Cc4cccs4)c3=N)Oc3ccc4ccccc4c32)c1` (centres undefined), for which the Potency result in test [1] and in test [2] was “inactive” throughout.

In the case of `COc1ccc([S+](=O)([O-])N2CCCN([S+](=O)([O-])c3ccc(OC)c(NC(C)=O)c3)CC2)cc1NC(C)=O`, the Potency entry in test [1] and in test [2] was “inactive” throughout.

For the molecule `Cc1ccsc1CN(C)c1ncnc2ccc(-c3ccc([C@@H](C)O)o3)cc12`, the Potency result in test [1] and in test [2] was “inactive” each time.
